In PubChem BioAssay AID504387 (National Center for Advancing Translational Sciences (NCATS), 2011):
The source made the active and inactive calls. The rule behind the calls is not given here.

These compounds were tested against Thyrotropin receptor (Homo sapiens) (UniProt P16473) (assay: Concentration-response assay for antagonists of the thyroid stimulating hormone receptor: ELISA activity detection). Conditions: HEK293-TSHR, TSH-induced cAMP, ELISA chemiluminescence.
Excerpt: TSH is an alpha/beta heterodimeric glycoprotein hormone secreted from the anterior pituitary gland which belongs to the glycoprotein hormone family. The actions of TSH are mediated by a seven-transmembrane receptor, which upon TSH binding couples preferentially to the G-alpha (s) protein (Gs), resulting in activation of adenylate cyclase and increase in cyclic adenosine 3', 5' monophosphate (cAMP). The TSH receptor (THSR) is mainly expressed in thyroid follicular cells and regulates their growth and function. This cell based assay was conducted on a TSHR transfected HEK 293 cell line, measuring cAMP stimulation using antibody-based Homogeneous Time Resolved Fluorescence (HTRF). Our goal is to identify small molecules that will inhibit (antagonize) the thyroid-stimulating hormone receptor (TSHR), a member of the 7 transmembrane-spanning receptor (7TMR) family of cell surface receptors. TSHR-mediated hyperthyroidism is important in thyroid pathology. The development of small molecule antagonists of TSHR may lead to therapeutic approaches for TSHR-mediated hyperthyroidism caused by constitutively activating mutations or stimulating auto-antibodies associated with Graves' disease. Graves' disease is the leading cause of hyperthyroidism and is caused by autoantibodies that stimulate TSHR (TsAbs) causing thyroid growth and unregulated overproduction of thyroid hormones and existing treatments have liabilities (agranulocytosis). In addition, TSHRs are known to be expressed in multiple extrathyroidal tissues including bone, brain, kidney, testis, fat and cells of the immune system but the role of the TSHR in these tissues is not clear. Therefore, TSHR antagonists/inverse agonists could be used as probes of extrathyroidal TSHR function. Finally, TSHR inverse agonists, which are a subclass of antagonists that inhibit agonist-independent (or basal or constitutive) TSHR signaling, could be used to inhibit TSH-independent signaling in patients with recurrent or metastatic thyroid cancer who are receiving thyroid hormone to suppress TSH. A confirmatory assay of TSHR antagonists was conducted on a HEK 293 cell line stably expressing the TSHR, using an orthogonal detection technology to measure cAMP stimulation: an ELISA based cAMP competition assay using cAMP-Screen Direct System (Applied Biosystems, Foster City, CA).
Transiently transfected HEK-EM 293 cells or cells stably expressing TSHRs were seeded into 96-well plates at a density of 7 x10^4 cells per well in DMEM containing 10% FBS. Cells were cultured for 24 h before incubation for 20 min in HBSS/10 mM HEPES (pH 7.4). To determine the effect of the compound on TSH induced TSHR activity, cells were incubated for 20 min with the compound in HBSS/HEPES without IBMX and subsequently for 40 min with bovine TSH (Sigma) and the compound in HBSS/HEPES supplemented with 1 mM IBMX at 37 C. The levels of cAMP in cells incubated in HBSS/HEPES without IBMX were subtracted in all experiments. After aspiration of the incubation medium, cells were lysed using lysis buffer of the cAMP-Screen Direct system (Applied Biosystems, Foster City, CA). The cAMP content of the cell lysate was determined using the method described in the manufacturer's protocol. The chemiluminescence signal was measured in a VICTOR3 V 1420 multilabel counter (PerkinElmer, Norwalk, CT). The potencies (EC50 and IC50) of the ligands were obtained from dose-response curves by data analysis with GraphPad Prism 4 for Windows.

Chain of Thyrotropin receptor (Homo sapiens) (P16473 whole entry, looked up): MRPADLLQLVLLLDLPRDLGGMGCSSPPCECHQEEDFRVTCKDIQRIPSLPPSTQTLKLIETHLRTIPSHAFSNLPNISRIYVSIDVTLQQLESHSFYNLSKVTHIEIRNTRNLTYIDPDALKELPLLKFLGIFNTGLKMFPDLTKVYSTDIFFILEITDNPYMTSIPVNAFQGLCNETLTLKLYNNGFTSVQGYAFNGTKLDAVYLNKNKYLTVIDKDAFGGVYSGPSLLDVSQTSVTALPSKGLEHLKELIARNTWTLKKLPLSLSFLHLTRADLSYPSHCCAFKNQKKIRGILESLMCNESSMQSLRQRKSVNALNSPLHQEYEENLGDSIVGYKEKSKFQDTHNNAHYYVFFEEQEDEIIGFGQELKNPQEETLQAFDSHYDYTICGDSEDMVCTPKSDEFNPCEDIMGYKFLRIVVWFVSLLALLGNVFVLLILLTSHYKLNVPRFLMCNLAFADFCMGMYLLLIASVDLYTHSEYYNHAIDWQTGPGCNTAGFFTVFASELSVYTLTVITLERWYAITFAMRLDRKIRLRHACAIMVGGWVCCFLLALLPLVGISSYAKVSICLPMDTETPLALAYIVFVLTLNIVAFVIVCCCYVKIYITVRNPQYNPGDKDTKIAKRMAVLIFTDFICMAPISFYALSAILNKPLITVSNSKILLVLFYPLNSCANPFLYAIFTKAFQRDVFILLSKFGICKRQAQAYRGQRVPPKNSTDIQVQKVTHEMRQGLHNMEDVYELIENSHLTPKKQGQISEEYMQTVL

IC50, active:
COc1ccc(C2Nc3ccccc3C(=O)N2Cc2ccc(C)o2)cc1COc1c(C)cccc1C (stereo unspecified) 2.3 µM
COc1ccc(C2Nc3ccccc3C(=O)N2Cc2ccco2)cc1CSc1c(C)cccc1C (stereo unspecified) 9.9 µM
Cc1cccc(C)c1OCc1cccc(C2Nc3ccccc3C(=O)N2Cc2ccco2)c1 (stereo unspecified) 1.9 µM
COc1ccc(C2Nc3ccccc3C(=O)N2Cc2ccco2)cc1COc1c(C)cc(NC(C)=O)cc1C (stereo unspecified) 2.3 µM
COc1ccc(C2Nc3ccccc3C(=O)N2Cc2cccs2)cc1COc1c(C)cccc1C (stereo unspecified) 1 µM
CCc1cccc(CC)c1OCc1cc(C2Nc3ccccc3C(=O)N2Cc2ccco2)ccc1OC (stereo unspecified) 22.3 µM
COc1ccc(C2Nc3ccccc3C(=O)N2Cc2cccnc2)cc1COc1c(C)cccc1C (stereo unspecified) 3.5 µM

outcome, inactive:
COc1ccc(C2Nc3cccc(O)c3C(=O)N2Cc2ccco2)cc1COc1c(C)cc(NC(C)=O)cc1C (stereo unspecified)
COc1ccc(C2Nc3ccccc3C(=O)N2Cc2ccccc2)cc1COc1c(C)cccc1C (stereo unspecified)
COc1ccc(C2Nc3ccccc3C(=O)N2Cc2ccco2)cc1COc1ccccc1C (stereo unspecified)
COc1ccc(C2Nc3ccccc3C(=O)N2Cc2ccccn2)cc1COc1c(C)cccc1C (stereo unspecified)
